# G9a inh – qHTS Assay for Inhibitors of Histone Lysine Methyltransferase G9a | Histone-lysine N-methyltransferase EHMT2 (Homo sapiens), Q96KQ7 | Potency, µM (highest dose often 102 µM), for the others: at the top dose activity, negative = inhibition, actives largely listed as inhibitors | AID 504332, 2011 | 8.8% of 350,000 active | G9a H3K9 monomethylation, AlphaScreen, 2 h; note: % is set by controls: 0 for no effect and ±100 for the full control effect; nearly all actives have a fitted effect of over 75% in size
#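 AlphaScreen read-out: biotin-H3K9 peptide (500 nM) methylation by 20 nM enzyme with 20 uM SAM, 2 h at room temperature after 15 min compound preincubation; anti-monomethyl H3K9 antibody plus donor/acceptor beads, 10 min dark.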
# Sfp inh – qHTS Assay for Inhibitors of Bacillus subtilis Sfp phosphopantetheinyl transferase (PPTase); 4'-phosphopantetheinyl transferase ffp (Bacillus subtilis), Q9F4F7; Biochemical Sfp PPTase activity, qHTS; Potency, µM, for the others: largest response in the series, negative = inhibition, actives largely listed as inhibitors; 3.5% of 310,000 active; AID 1490, 2009;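 note: the enzyme is Sfp with the accession as filed and its product quenches rhodamine fluorescence; 0% = enzyme reaction without inhibitor and -100% = no enzyme wells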
#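 After 15 min at room temperature with compound, 15 nM Sfp received 5 uM rhodamine-CoA plus 12.5 uM BHQ-2-ybbR (50 mM Hepes pH 7.6, 10 mM MgCl2). Rate came from the fluorescence difference over 30 min, ex 525/em 598 nm.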
# JMJD2A Tudor inh – qHTS Assay for Inhibitors of JMJD2A-Tudor Domain | Lysine-specific demethylase 4A (Homo sapiens), O75164 | AlphaScreen JMJD2A-Tudor / H3K4me3 peptide binding | Potency, µM (doses to about 114 µM), without a hit: at the highest dose activity change, negative = inhibition, actives largely listed as inhibitors | 4.4% of 390,000 active | AID 504339, 2011; note: % is set by controls: 0 for no effect and ±100 for the full control effect; nearly all actives have a fitted effect of over 50% in size
# HP1b binding inh – HTS for Inhibitors of HP1-beta Chromodomain Interactions with Methylated Histone Tails; Chromobox protein homolog 1 (Homo sapiens), P83916; AlphaScreen HP1-beta / biotin-H3K9me3 peptide binding; Potency, µM (highest dose often 114 µM), for inactives: top-dose activity change, negative = inhibition, usual class: inhibitors; 0.56% of 390,000 active; note: nearly all actives have a fitted effect of over 70% in size
#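 AlphaScreen: HP1-beta (50 nM) preformed 30 min with biotin-H3(1-18)K9me3 peptide (50 nM) in PBS pH 7.4, 0.01% Tween-20. Compound added for 30 min at RT, then streptavidin donor/nickel chelate acceptor beads (10 ug/mL) for 30 min.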
# BAZ2B block – qHTS Assay for Inhibitors of BAZ2B | Bromodomain adjacent to zinc finger domain protein 2B (Homo sapiens), Q9UIF8 | AlphaScreen BAZ2B-H3K14Ac peptide displacement | Potency, µM (top dose mostly 114 µM), for inactives: top-dose activity change, negative = inhibition, most hits filed as inhibitors | 4.4% of 360,000 active | AID 504333, 2011; note: % is set by controls: 0 for no effect and ±100 for the full control effect; nearly all actives have a fitted effect of over 60% in size
#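 AlphaScreen luminescence quantifies BAZ2B engagement of H3K14Ac peptide; the protein and biotinylated peptide are both at 50 nM final, buffer PBS pH 7.4 with 0.01% Tween-20, all steps at room temperature.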
# PLK1 PBD block – qHTS for Inhibitors of PLK1-PDB (polo-like kinase 1 - polo-box domain): Primary Screen; Serine/threonine-protein kinase PLK1 (Homo sapiens), P53350; Plk1 PBD binding of FITC phosphopeptide, fluorescence polarization; Potency, µM, inactives show max response, negative = inhibition, hits mostly inhibitors; 2.8% of 360,000 active; AID 720504, 2013; note: series mostly up to about 57 µM; % is set by controls: 0 for no effect and ±100 for the full control effect; nearly all actives have a fitted effect of over 65% in size
# * marks the source's active call; other numbers are inactive results; u = inconclusive; x = no result given; [ ] = remark or other dose. Compounds with a hit are over-represented: about 12% of the library has one in this group of screens. Calls come from the whole dose curve; as a rule, active = well fitted curve in the direction sought with a large enough effect; inconclusive = small, poorly fitted or top-dose-only effect, or another doubt; inactive = no such curve, though single readings can be large; an effect the other way counts as inactive or inconclusive. Potency is the fitted concentration of half-maximal effect.
SMILES,G9a inh,Sfp inh,JMJD2A Tudor inh,HP1b binding inh,BAZ2B block,PLK1 PBD block
COc1ccccc1Nc1nc(N)nc(CCl)n1,x,0.6%,-1.4%,36.3%,-13.7%,-16.4%
CN1CCN(NC(=S)Nc2ccc(OC(F)F)cc2)CC1,-3.8%,56.2µM*,u,31.9%,x,-10.1%
CC(=O)/C(=N\Nc1ccc(C)cc1)N1CCOCC1,28.2µM*,-5.5%,-16.7%,14.7%,-1.0%,3.1%
Cc1cc(C)c(C)c(S(=O)(=O)N2CCC(C(=O)NCC(c3ccccc3)N(C)C)CC2)c1C (stereo not given),10.2%,-0.5%,-28.8%,38.2%,-4.6%,-8.9%
Cc1cccc(N(C)C(=O)CCS(=O)(=O)c2ccc3c(c2)oc(=O)n3C)c1,2.82µM*,x,-22.0%,0.3%,0.3%[57.1 µM],x
Cn1cccc1Cc1nnc(SCC(=O)NCc2ccccc2Cl)n1-c1ccc(F)cc1,79.4µM*,3.8%,-35.0%,-3.1%,u,-8.7%
N#Cc1nc(N(c2ccccc2)c2ccccc2)nc(-n2cccc2)n1,x,x,-23.1%[57.1 µM],-8.1%[57 µM],x,x
COc1ccc(NC(=O)c2c(NCc3cccs3)sc3c2CCCC3)cc1,14.1µM*,x,u,-3.9%,-36.0%,x
CCc1ccc(NC(=O)c2sc3nc4n(c(=O)c3c2C)CCC4)cc1,80.0%,-3.8%,-16.1%,21.2%[57 µM],-16.8%,-1.2%
CCOCCCn1c(=S)[nH]c2ncccc2c1=O,56.2µM*,u,22.4µM*,55.3%,-12.8%,-0.4%
COc1ccc(CCNC(=O)C(=O)c2cn(CC(=O)N3CCCC3)c3ccccc23)cc1,x,x,x,x,x,6.9%
C=CCn1c(=O)n(C2OC(CO)C(O)C2O)c2nc(N)[nH]c(=O)c21 (stereo not given),-24.7%[12.7 µM],12.4%,x,x,x,x
CC(=O)N1CCc2cc(C(=O)CN3CCN(c4ccccc4F)CC3)ccc21,14.1µM*,50.1µM*,-19.7%,36.4%,-33.9%,-14.5%
Cn1c(N)c(C(=O)COC(=O)c2cc(-c3ccco3)nc3ccccc23)c(=O)n(C)c1=O,7.94µM*,12.6µM*,56.2µM*,u,-26.1%,u
CCc1sc(C(=O)Nc2cc(S(=O)(=O)N3CCOCC3)ccc2OC)cc1C,-23.3%[59 µM],x,-12.5%,56.8%,9.1%,-2.2%
COc1cc(NC(=O)C2(C)CCCN2C(=O)C(C)C)cc(OC)c1OC (stereo not given),x,x,x,x,x,-3.1%
CC(C)(C)C1c2[nH]c3ccccc3c2CCN1CCCn1cccn1 (stereo not given),-27.7%,13.2%,-28.5%,24.4%,-18.5%,-4.1%
Cc1cc(C)c(NC(=O)CSc2nnc(Cc3cccn3C)n2-c2ccc(F)cc2)c(C)c1,44.7µM*,50.1µM*,u,-17.1%,u,-8.9%
O=C1c2cccc3c([N+](=O)[O-])ccc(c23)C(=O)N1c1nccs1,u,15.2%,-10.4%,14.1%,0.3%,-10.9%
Cc1cccc2c(=O)c(-c3ccc4c(c3)OCO4)c(NC(=O)c3ccco3)oc12,5.1%[0.0925 µM],7.3%,u,10.1%,-14.9%,23.8µM*
